About 79,000 compounds went through this panel and 15% of them were active in at least one assay; those are over-represented in the sample as a whole. Calls of active or inactive are those of the source. No stated cut-off is given here; in the data, active means growth inhibition above about 70%; inactive means the rest.
Experiment: NCI Yeast Anticancer Drug Screen. Data for the mec2-1 strain (AID 157)
Settings: S. cerevisiae mec2-1 strain, at 50.0 µM (retest, dose inferred, filed as 5.0), stronger effect = higher value
In short: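 Test agents were screened against the mec2-1 yeast strain, with defined DNA repair or cell cycle alteration. Growth was scored as inhibition against vehicle-only controls.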

Row | SMILES | growth inhibition
1 | COC(=O)/C=C/c1cccc[n+]1[O-] | -4% (inactive)
2 | CN(C)CCCNc1c(C#N)[n+]([O-])c2cc(Cl)ccc2[n+]1[O-] | 93% (active)
3 | Cc1c(N=Nc2ccc(Br)cc2)c(-c2ccccc2)nn1C(N)=S | 97% (active)
4 | COc1cc2c(c(OC)c1OC)-c1ccc(O)c(=O)cc1C(N=Cc1ccccc1)CC2 (stereo not given) | -7% (inactive)
5 | CCC(C)SC1SCC2C(=O)N(C)C3(CC3C)C(=O)OCC(NC(=O)c3nc4ccccc4cc3O)C(=O)NC(C)C(=O)N(C)C1C(=O)N(C)C1(CC1C)C(=O)OCC(NC(=O)c1nc3ccccc3cc1O)C(=O)NC(C)C(=O)N2C (stereo not given) | 92% (active)
6 | O=C(N/C(=C\c1ccc2c(c1)OCO2)c1nc2ccccc2s1)c1ccccc1 | 98% (active)
7 | CCCC/C=C1/CCC(CN(C)C)C1=O (stereo not given) | 48% (inactive)
8 | O=C(O)c1cc2c(cc1CC(Cc1ccc3c(c1)CCCC3)C(=O)O)CCCC2 (stereo not given) | 98% (active)
9 | CCNC(=O)COc1ccc(Cl)cc1Cl | 2% (inactive)
10 | Fc1ccc(OCCC(Cn2ccnc2)c2ccc(Cl)cc2Cl)cc1 (stereo not given) | 91% (active)
11 | Cc1ccc(NC(=O)/C(CC(=O)c2sc(Nc3ccc(Cl)c(Cl)c3)nc2C)=N\Nc2ccc([N+](=O)[O-])cc2[N+](=O)[O-])c(C)c1 | 96% (active)
12 | Oc1ccc(C/C=C/c2ccccc2)cc1O | 99% (active)
13 | CC(=O)OC1=CC2=CCC3C(CCC4(C)C(C(C)=O)CCC34)C2(C)CC1 (stereo not given) | 7% (inactive)
14 | CCCCNc1ccc(-c2c(N)nc(N)nc2CC)cc1[N+](=O)[O-] | 2% (inactive)
15 | ClCCOCCOc1c(Cl)cc(Cl)c(Cl)c1Cl | 13% (inactive)
16 | Cc1ccc(S(=O)(=O)C(=S)Sc2ccccc2)cc1 | 89% (active)
17 | CCC(C)(C)c1ccc(OCCO)c([N+](=O)[O-])c1 | 71% (active)
18 | CCCCCCC(C)S(=O)(=O)c1ccc(C)cc1 (stereo not given) | 83% (active)
19 | O=C1N(Cc2ccccc2)CC1(c1ccccc1)C1CCCCC1O (stereo not given) | 49% (inactive)
20 | COc1cc2c(oc(=O)c3cc(C)cc(OC)c32)c2c(C3OC(C)C(O)C(C)(O)C3O)ccc(O)c12 (stereo not given) | 97% (active)

Row | SMILES | growth inhibition
21 | CCc1cc(C)cc(NC(=O)OC2CCCCC2C)c1 (stereo not given) | 49% (inactive)
22 | Cc1cc(Nc2ccc(N=Nc3ccc(O)c4ncccc34)cc2)nc(C)n1 | 21% (inactive)
23 | Oc1ccc(C2SC(c3ccc(O)cc3)SC(c3ccc(O)cc3)S2)cc1 (stereo not given) | 96% (active)
24 | O=[N+]([O-])c1cnc(Sc2cncc[n+]2[O-])s1 | 100% (active)
25 | O=C(C1=Cc2ccccc2OC1)N1CCN(c2cccc(Cl)c2)CC1 | 98% (active)
26 | O=C1C=CC(=O)c2cc(Sc3ccccc3)c(=O)ccc21 | 38% (inactive)
27 | O=C(O)CCCCCCC(=O)CCl | 82% (active)
28 | CC(=O)NC1=C(Sc2ccc(C)cc2)C(=O)c2ccccc2C1=O | 99% (active)
29 | Cc1cc(O)c(C=NC(=S)C(N)=S)c(=O)o1 | 42% (inactive)
30 | Cc1cc(C)c(Cc2cc(C(C)(C)C)cc(C)c2O)cc1Cc1cc(C(C)(C)C)cc(C)c1O | 24% (inactive)
31 | O=C(O)CCC/C(=N\Nc1ccccc1)C(=O)O | 99% (active)
32 | Cc1cc(Oc2nc(Cl)nc(C(Cl)(Cl)Cl)c2Cl)cc(C)c1N(C)C (tested in a mixture with another compound) | -3% (inactive)
33 | CC(NCCO)c1ccc2ccccc2c1 (stereo not given) | -4% (inactive)
34 | [O-][n+]1ccc(Br)c(/C=C/c2ccccc2)c1 | 32% (inactive)
35 | O=C(NCCNCCNCCNC(=O)c1cc(-c2ccccc2)nc2ccccc12)c1cc(-c2ccccc2)nc2ccccc12 | 63% (inactive)
36 | CC(C)C(Sc1nc(-c2ccccc2)c(-c2ccccc2)[nH]1)C(=O)NN (stereo not given) | 96% (active)
37 | O=C(CNc1cccc(Cl)c1)Nn1c(-c2ccccc2)nc2ccccc2c1=O | 69% (inactive)
38 | O=C(COc1ccc(Cl)c(Cl)c1)Nc1ccc[n+](Cc2ccc(Cl)c(Cl)c2)c1 | 100% (active)
39 | CCOC(=O)c1cnccc1CC1(C#N)c2ccccc2C=CN1C(=O)c1ccccc1 (stereo not given) | 83% (active)
40 | O=C1C(N2CCOCC2)=C(Cl)C(=O)c2ncccc21 | 97% (active)

Same assay, conditions: S. cerevisiae mec2-1 strain, at 50.0 µM, stronger effect = higher value

Row | SMILES | growth inhibition
41 | COC(=O)/C=C/c1cccc[n+]1[O-] | -2.85% (inactive)
42 | CN(C)CCCNc1c(C#N)[n+]([O-])c2cc(Cl)ccc2[n+]1[O-] | 43.5% (inactive)
43 | Cc1c(N=Nc2ccc(Br)cc2)c(-c2ccccc2)nn1C(N)=S | 97.5% (active)
44 | COc1cc2c(c(OC)c1OC)-c1ccc(O)c(=O)cc1C(N=Cc1ccccc1)CC2 (stereo not given) | -4.45% (inactive)
45 | CCC(C)SC1SCC2C(=O)N(C)C3(CC3C)C(=O)OCC(NC(=O)c3nc4ccccc4cc3O)C(=O)NC(C)C(=O)N(C)C1C(=O)N(C)C1(CC1C)C(=O)OCC(NC(=O)c1nc3ccccc3cc1O)C(=O)NC(C)C(=O)N2C (stereo not given) | 91.9% (active)
46 | O=C(N/C(=C\c1ccc2c(c1)OCO2)c1nc2ccccc2s1)c1ccccc1 | 97.9% (active)
47 | CCCC/C=C1/CCC(CN(C)C)C1=O (stereo not given) | 37.4% (inactive)
48 | O=C(O)c1cc2c(cc1CC(Cc1ccc3c(c1)CCCC3)C(=O)O)CCCC2 (stereo not given) | 73.3% (active)
49 | CCNC(=O)COc1ccc(Cl)cc1Cl | -19.4% (inactive)
50 | Fc1ccc(OCCC(Cn2ccnc2)c2ccc(Cl)cc2Cl)cc1 (stereo not given) | 99.8% (active)
51 | Cc1ccc(NC(=O)/C(CC(=O)c2sc(Nc3ccc(Cl)c(Cl)c3)nc2C)=N\Nc2ccc([N+](=O)[O-])cc2[N+](=O)[O-])c(C)c1 | 98.3% (active)
52 | Oc1ccc(C/C=C/c2ccccc2)cc1O | 99.1% (active)
53 | CC(=O)OC1=CC2=CCC3C(CCC4(C)C(C(C)=O)CCC34)C2(C)CC1 (stereo not given) | 10.9% (inactive)
54 | CCCCNc1ccc(-c2c(N)nc(N)nc2CC)cc1[N+](=O)[O-] | 17.6% (inactive)
55 | ClCCOCCOc1c(Cl)cc(Cl)c(Cl)c1Cl | 27.6% (inactive)
56 | Cc1ccc(S(=O)(=O)C(=S)Sc2ccccc2)cc1 | 39.5% (inactive)
57 | CCC(C)(C)c1ccc(OCCO)c([N+](=O)[O-])c1 | 0.1% (inactive)
58 | CCCCCCC(C)S(=O)(=O)c1ccc(C)cc1 (stereo not given) | 84.7% (active)
59 | O=C1N(Cc2ccccc2)CC1(c1ccccc1)C1CCCCC1O (stereo not given) | 7.8% (inactive)
60 | COc1cc2c(oc(=O)c3cc(C)cc(OC)c32)c2c(C3OC(C)C(O)C(C)(O)C3O)ccc(O)c12 (stereo not given) | 89.3% (active)

Row | SMILES | growth inhibition
61 | CCc1cc(C)cc(NC(=O)OC2CCCCC2C)c1 (stereo not given) | 91% (active)
62 | Cc1cc(Nc2ccc(N=Nc3ccc(O)c4ncccc34)cc2)nc(C)n1 | 52.5% (inactive)
63 | Oc1ccc(C2SC(c3ccc(O)cc3)SC(c3ccc(O)cc3)S2)cc1 (stereo not given) | 99.3% (active)
64 | O=[N+]([O-])c1cnc(Sc2cncc[n+]2[O-])s1 | 99.4% (active)
65 | O=C(C1=Cc2ccccc2OC1)N1CCN(c2cccc(Cl)c2)CC1 | 35.9% (inactive)
66 | O=C1C=CC(=O)c2cc(Sc3ccccc3)c(=O)ccc21 | 42.2% (inactive)
67 | O=C(O)CCCCCCC(=O)CCl | 83.5% (active)
68 | CC(=O)NC1=C(Sc2ccc(C)cc2)C(=O)c2ccccc2C1=O | 10.1% (inactive)
69 | Cc1cc(O)c(C=NC(=S)C(N)=S)c(=O)o1 | -19.6% (inactive)
70 | Cc1cc(C)c(Cc2cc(C(C)(C)C)cc(C)c2O)cc1Cc1cc(C(C)(C)C)cc(C)c1O | 49.4% (inactive)
71 | O=C(O)CCC/C(=N\Nc1ccccc1)C(=O)O | 99.2% (active)
72 | Cc1cc(Oc2nc(Cl)nc(C(Cl)(Cl)Cl)c2Cl)cc(C)c1N(C)C (tested in a mixture with another compound) | 95.8% (active)
73 | CC(NCCO)c1ccc2ccccc2c1 (stereo not given) | -13.2% (inactive)
74 | [O-][n+]1ccc(Br)c(/C=C/c2ccccc2)c1 | 18.1% (inactive)
75 | O=C(NCCNCCNCCNC(=O)c1cc(-c2ccccc2)nc2ccccc12)c1cc(-c2ccccc2)nc2ccccc12 | 99.2% (active)
76 | CC(C)C(Sc1nc(-c2ccccc2)c(-c2ccccc2)[nH]1)C(=O)NN (stereo not given) | 33.4% (inactive)
77 | O=C(CNc1cccc(Cl)c1)Nn1c(-c2ccccc2)nc2ccccc2c1=O | 87.7% (active)
78 | O=C(COc1ccc(Cl)c(Cl)c1)Nc1ccc[n+](Cc2ccc(Cl)c(Cl)c2)c1 | 99.5% (active)
79 | CCOC(=O)c1cnccc1CC1(C#N)c2ccccc2C=CN1C(=O)c1ccccc1 (stereo not given) | 83.5% (active)
80 | O=C1C(N2CCOCC2)=C(Cl)C(=O)c2ncccc21 | 83.8% (active)

From PubChem BioAssay (NCI)
